Experimental data published in the supplement of paper PMC3334620.
The full ranking holds about 33,000 sequences; the median of “E-score (-0.5 to 0.5)” is about -0.021, and the highest 2% start at about 0.32. For the sample, the highest values were picked, then their nearest neighbours and some sequences at random.

What follows are sequences tested against T1, Zap1 (UniProt P47043) (assay: PBM E-score (8-mer binding enrichment) (E-score (-0.5 to 0.5)); higher = stronger / more preferred TF binding). Conditions: protein concentration: 200 nM; construct: GST-full length.
T1 sequence: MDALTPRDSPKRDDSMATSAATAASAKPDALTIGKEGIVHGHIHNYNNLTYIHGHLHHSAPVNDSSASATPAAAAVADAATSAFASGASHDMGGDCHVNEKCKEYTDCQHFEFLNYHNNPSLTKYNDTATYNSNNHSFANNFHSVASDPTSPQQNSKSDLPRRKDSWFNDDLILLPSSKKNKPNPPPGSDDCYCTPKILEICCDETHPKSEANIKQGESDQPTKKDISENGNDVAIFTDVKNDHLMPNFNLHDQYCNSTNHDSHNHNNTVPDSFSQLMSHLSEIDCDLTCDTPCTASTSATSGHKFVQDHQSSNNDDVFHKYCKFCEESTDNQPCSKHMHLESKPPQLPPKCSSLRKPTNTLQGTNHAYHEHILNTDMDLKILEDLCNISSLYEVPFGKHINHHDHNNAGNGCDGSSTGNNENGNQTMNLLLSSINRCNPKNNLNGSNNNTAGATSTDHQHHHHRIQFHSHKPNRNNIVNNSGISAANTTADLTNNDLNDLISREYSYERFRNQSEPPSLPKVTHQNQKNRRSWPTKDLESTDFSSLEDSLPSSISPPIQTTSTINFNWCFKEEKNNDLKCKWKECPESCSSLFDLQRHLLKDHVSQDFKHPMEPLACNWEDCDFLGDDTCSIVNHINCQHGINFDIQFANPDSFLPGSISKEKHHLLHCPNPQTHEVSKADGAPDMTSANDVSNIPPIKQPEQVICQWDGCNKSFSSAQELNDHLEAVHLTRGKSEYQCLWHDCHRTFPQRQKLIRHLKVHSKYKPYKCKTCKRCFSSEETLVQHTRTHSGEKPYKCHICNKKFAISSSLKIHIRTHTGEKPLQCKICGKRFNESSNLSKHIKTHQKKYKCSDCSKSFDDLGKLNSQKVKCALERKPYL
Method: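 Universal 'all 10-mer' protein binding microarrays (Agilent AMADID 015681) probed with GST-tagged S. cerevisiae TFs (full-length or DBD) made by in vitro transcription/translation (PURExpress), about 100-200 nM. Bound TF was detected with fluorescent anti-GST. Each ungapped 8-mer (which stands for itself and its reverse complement) is scored by the PBM enrichment score (E-score), a modified Wilcoxon-Mann-Whitney statistic from -0.5 to +0.5, computed with the Universal PBM Analysis Suite. Scale: above 0.35 generally sequence-specific binding.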
For CTCAGCAG, the “PBM E-score” value was -0.129. In the case of CGGGTATC, the “PBM E-score” value is reported as 0.252. With GTGGGTTA the “PBM E-score” value was 0.404. ACTAGATA was tested, and the “PBM E-score” value was 0.115. AGAGGCCG was tested, and the “PBM E-score” value was -0.144. For CGTCGCGA, the “PBM E-score” value was 0.00596. With TAACCACA the “PBM E-score” value was 0.417. TCCTCACA was tested, and the “PBM E-score” value was 0.0409. AAGACTTA was tested, and the “PBM E-score” value was -0.0811. With CTCCCTGC the “PBM E-score” value was -0.212. AGTAAGAT was tested, and the “PBM E-score” value was -0.0474. With GGAACACC the “PBM E-score” value was 0.105. TGTACCAA was tested, and the “PBM E-score” value was 0.0671. With ACGTGAGC the “PBM E-score” value was -0.116. With AGGCTAAC the “PBM E-score” value was -0.0255. For AAGTTACT, the “PBM E-score” value was -0.0263. For ACGGTATG, the “PBM E-score” value was -0.0688. For AGAGTAAC, the “PBM E-score” value was 0.108. With AACTGTTC the “PBM E-score” value was -0.0321. For ACCCGAAG, the “PBM E-score” value was 0.197. For AAGTTACA, the “PBM E-score” value was 0.169. With GTCCCAAA the “PBM E-score” value was 0.0529. With CGGGCTCA the “PBM E-score” value was -0.323. In the case of AGCAAGCG, the “PBM E-score” value is reported as -0.192. In the case of GTTGAAGA, the “PBM E-score” value is reported as -0.0696. With CGGGTAAG the “PBM E-score” value was -0.078. For GTGGGTAA, the “PBM E-score” value was 0.0319. AGGGGTAC was tested, and the “PBM E-score” value was 0.398. With GCCCAAAA the “PBM E-score” value was 0.179. With CAAAGTGC the “PBM E-score” value was -0.0833. AACAACAA was tested, and the “PBM E-score” value was 0.181. With ACCTCGCG the “PBM E-score” value was 0.109. For AACCCGGA, the “PBM E-score” value was 0.332. CCAAGTTA was tested, and the “PBM E-score” value was 0.0627. AGCTCTCG was tested, and the “PBM E-score” value was -0.212. With CCTAGAGG the “PBM E-score” value was 0.366. For CCCATTAA, the “PBM E-score” value was -0.0317. AAGGGTCC was tested, and the “PBM E-score” value was 0.274. For GACCTCTC, the “PBM E-score” value was 0.203. CTCGATCC was tested, and the “PBM E-score” value was -0.0316. In the case of ATGACCAC, the “PBM E-score” value is reported as 0.289. With GAAAAGAC the “PBM E-score” value was 0.0296. With AGGTTACA the “PBM E-score” value was 0.453. With ACCTAAGG the “PBM E-score” value was 0.185. In the case of AAGGTCAG, the “PBM E-score” value is reported as 0.32. In the case of GTTTAGCA, the “PBM E-score” value is reported as -0.0642. With AATACCCT the “PBM E-score” value was 0.379. In the case of GGCTCAAA, the “PBM E-score” value is reported as -0.176. For AACGACCT, the “PBM E-score” value was 0.211. For ATTAACGG, the “PBM E-score” value was 0.0866. In the case of GTGGTAAC, the “PBM E-score” value is reported as 0.36. In the case of CGTTAACC, the “PBM E-score” value is reported as 0.294. CACGGTTA was tested, and the “PBM E-score” value was 0.372. For ACGTCGCA, the “PBM E-score” value was -0.0322. In the case of AGCGTTAG, the “PBM E-score” value is reported as -0.147. With GGTGTAAC the “PBM E-score” value was 0.262. For CGAACACA, the “PBM E-score” value was 0.085. With GACCATAA the “PBM E-score” value was 0.287. In the case of CACTACCG, the “PBM E-score” value is reported as 0.129. For GGGGGTTA, the “PBM E-score” value was 0.0334. With CTAACCCA the “PBM E-score” value was 0.326. In the case of AGGTACAA, the “PBM E-score” value is reported as 0.15. With CACTCTGG the “PBM E-score” value was -0.151. In the case of CCGTAACG, the “PBM E-score” value is reported as 0.0821. With AGCGTACT the “PBM E-score” value was -0.127. For CGTGATGA, the “PBM E-score” value was -0.0344. For ACGTTATA, the “PBM E-score” value was 0.137. CCCCAGGA was tested, and the “PBM E-score” value was -0.128. With AGGGGTTC the “PBM E-score” value was 0.173. AACCCTGT was tested, and the “PBM E-score” value was 0.419. With ACTCGCAA the “PBM E-score” value was 0.0584. In the case of AAATCACT, the “PBM E-score” value is reported as 0.0213. In the case of AACCTTTA, the “PBM E-score” value is reported as 0.398. In the case of TAGTTGCA, the “PBM E-score” value is reported as 0.116. With GACACACA the “PBM E-score” value was 0.028. With ACTCTTGA the “PBM E-score” value was -0.00751. For ACCCTATG, the “PBM E-score” value was 0.368. In the case of ACCTCTCT, the “PBM E-score” value is reported as 0.0304. For GCGCCTTA, the “PBM E-score” value was -0.066. For AGTTACTA, the “PBM E-score” value was 0.129. In the case of ATCCTTAG, the “PBM E-score” value is reported as -0.192. In the case of TGGTACAA, the “PBM E-score” value is reported as 0.146. In the case of TAAGGGTA, the “PBM E-score” value is reported as 0.433. For CCCCTGCG, the “PBM E-score” value was -0.17. AAAGGTTG was tested, and the “PBM E-score” value was 0.336. For ACCCGAAA, the “PBM E-score” value was 0.328.
